# PubChem BioAssay (EPA / NIEHS)
# Results filed as inconclusive are left out. Active and inactive are the calls of the source. The calls were made as follows: active = hit-call score of the fitted dose curve at least 0.9, where 1 is the maximum; inconclusive = response in the unintended direction; inactive = score below 0.9.
# Molecular target: Nuclear receptor subfamily 1 group I member 2 (Homo sapiens) (UniProt O75469)
# Test: ATG_PXR_TRANS: Attagene TRANS-FACTORIAL HepG2 Assay for human Pregnane X Receptor (PXR) (AID 2283008)
# Description: ATG_TRANS is a cell-based, multiplexed-readout assay that uses HepG2, a human liver cell line, with measurements taken at 24 hours after chemical dosing in a 24-well plate.ATG_PXR_TRANS is one of 30 assay component(s) measured or calculated from the ATG_TRANS assay. It is designed to make measurements of mRNA induction, a form of inducible reporter, as detected with fluorescence intensity signals by Reverse transcription polymerase chain reaction (RT-PCR) and Capillary electrophoresis technology.Data from the assay component ATG_PXR_TRANS was analyzed into 1 assay endpoint. This assay endpoint, ATG_PXR_TRANS, was analyzed in the positive analysis fitting direction relative to DMSO as the negative control and baseline of activity. Using a type of inducible reporter, measures of mRNA for gain-of-signal activity can be used to understand the reporter gene at the transcription factor-level as they relate to the gene NR1I2. Furthermore, this assay endpoint can be referred to as a primary readout, because this assay has produced multiple assay endpoints where this one serves a reporter gene function. To generalize the intended target to other relatable targets, this assay endpoint is annotated to the nuclear receptor intended target family, where the subfamily is non-steroidal.
# Human liver HepG2 cells are transiently transfected with multiple reporter transcription units (MRTUs) in 6-well plates using FuGene 6 reagent (Roche; 3 ml FuGene/1 mg DNA). The MRTU constructs are regulated by a cis-regulating element (promoter). […] A major difference between the CIS and TRANS system is that in CIS activities of endogenous TFs are measured, whereas the TRANS assay evaluates changes in activities of exogenous, chimeric NR-Gal4 proteins. […] At the end of 24 hour incubation, total RNA was isolated using TriZol reagent (Invitrogen). The isolated RNA is then reverse-transcribed using oligo(dT) primer and Mo-MLV reverse transcriptase (Invitrogen) with DNAse I (Ambion) treatment for 30 min. The one-tenth of the produced cDNA was amplified by PCR using Taq DNA polymerase (Invitrogen) and two reporter sequence-specific primers. The PCR products were fluorescently labeled by primer extension with 6-arboxyfluorescein (6-FAM) 5'-labeled reporter sequence-specific primer (2 min at 95 C, 20 s at 68 C and 10 min at 72 C) and these products were digested with 5U of HpaI (New England Biolabs) for 2h at 37 C. The fragments were purified using Qiaquick PCR columns (Qiagen), analyzed on an ABI 3130xL genetic analyzer (Applied Biosystems) with peak positions identified by using a set of X-rhodamine (ROX)-labeled MapMarker1000 molecular weight standards (BioVentures). The raw capillary electrophoresis data was processed using Attagraph software (Attagene).
# Nuclear receptor subfamily 1 group I member 2 (Homo sapiens), sequence (O75469 whole entry, looked up): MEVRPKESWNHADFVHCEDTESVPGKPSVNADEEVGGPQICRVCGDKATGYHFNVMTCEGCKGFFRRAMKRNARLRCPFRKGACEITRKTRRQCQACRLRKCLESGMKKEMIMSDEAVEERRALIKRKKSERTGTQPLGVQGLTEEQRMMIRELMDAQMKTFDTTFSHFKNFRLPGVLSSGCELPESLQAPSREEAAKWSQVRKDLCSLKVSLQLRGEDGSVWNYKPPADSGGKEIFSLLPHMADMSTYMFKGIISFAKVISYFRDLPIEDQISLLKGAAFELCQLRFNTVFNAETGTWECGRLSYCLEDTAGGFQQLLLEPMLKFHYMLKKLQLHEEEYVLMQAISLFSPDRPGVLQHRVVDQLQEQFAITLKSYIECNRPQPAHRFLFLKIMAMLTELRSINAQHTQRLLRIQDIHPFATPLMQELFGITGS
SMILES,outcome,AC50
C[As+](C)(C)CC(=O)[O-],inactive,–
O=S1(=O)OC(c2cc(Br)c(O)c(Br)c2)(c2cc(Br)c(O)c(Br)c2)c2ccccc21,inactive,–
CC(C)(C1CCC(O)CC1)C1CCC(O)CC1 (stereo not given),inactive,–
CCOP(=S)(OCC)OP(=S)(OCC)OCC,–,940 nM (active)
O=C(NC(=O)c1c(F)cccc1F)Nc1cc(Cl)c(F)c(Cl)c1F,inactive,–
OCC(c1ccc(Cl)cc1)c1ccc(Cl)cc1,–,20100 nM (active)
Clc1ccc(C(Cl)(Cl)Cl)cn1,inactive,–
CCCCN(CCCCO)N=O,inactive,–
CC(C)(c1ccccc1)c1cc(-n2nc3ccccc3n2)c(O)c(C(C)(C)c2ccccc2)c1,inactive,–
NC(=O)c1ccc(N)nc1,inactive,–
O=c1[nH]c(=O)n(Cl)c(=O)n1Cl,inactive,–
CC1CC(=O)O1 (stereo not given),inactive,–
CCCCCCCCCCBr,inactive,–
CCOP(=S)(OCC)O/N=C(\C#N)c1ccccc1,–,1540 nM (active)
COC(F)(C(F)(F)C(F)(F)F)C(F)(C(F)(F)F)C(F)(F)F (stereo not given),inactive,–
COc1nn(C(=O)NS(=O)(=O)c2ccccc2OC(F)(F)F)c(=O)n1C,inactive,–
Cc1ccccc1OP(=O)(Oc1ccccc1)Oc1ccccc1,–,736 nM (active)
Cc1c([N+](=O)[O-])c(C)c([N+](=O)[O-])c(C(C)(C)C)c1[N+](=O)[O-],–,2050 nM (active)
ClCc1ccccc1CCl,inactive,–
CCCCN(CCCC)C(=S)[S-].CCCCN(CCCC)C(=S)[S-].[Ni+2],–,2730 nM (active)

SMILES,outcome,AC50
O=c1[nH]c2ccccc2n1C1CCN(CCCC(c2ccc(F)cc2)c2ccc(F)cc2)CC1,inactive,–
O=[N+]([O-])c1cc([As](=O)(O)O)ccc1O,inactive,–
O=C1c2ccccc2C(=O)C1C(=O)C(c1ccccc1)c1ccc(Cl)cc1 (stereo not given),–,2450 nM (active)
Clc1cc(C(Cl)(Cl)Cl)cnc1Cl,inactive,–
C1CCC(C2CCCCC2)CC1,inactive,–
CCOC(=O)CCN(SN(C)C(=O)Oc1cccc2c1OC(C)(C)C2)C(C)C,–,14500 nM (active)
Nc1cccnc1,inactive,–
N#Cc1ccncc1,inactive,–
Cc1cc(Cl)ccc1N,inactive,–
CN(C1CCCCC1)C1CCCCC1,inactive,–
C[C@H]1C(=O)O[C@@H]2CCN3CC=C(COC(=O)[C@](C)(O)[C@]1(C)O)[C@H]23,inactive,–
CCC[N+](CCC)(CCC)CCC,inactive,–
CN(C)CCN(C)C,inactive,–
C=C(C)C(=O)OCC(CC)CCCC (stereo not given),inactive,–
CC[N+](CC)(CC)CC,inactive,–
O=C(NC(=O)c1c(F)cccc1F)Nc1ccc(Cl)cc1,inactive,–
CCOCn1c(-c2ccc(Cl)cc2)c(C#N)c(Br)c1C(F)(F)F,–,561 nM (active)
OC[C@@H](O)[C@H]1O[C@@H]2O[C@H](C(Cl)(Cl)Cl)O[C@@H]2[C@H]1O,inactive,–
CCCCCCCCCCCCN(C)C,inactive,–
CC(c1ccccc1)(c1ccc(O)cc1)c1ccc(O)cc1,–,2540 nM (active)
